According to PubChem BioAssay AID1159580 (chemical genetic matrix, 2015):
The whole screen tested about 5,500 compounds, of which about 2,000 (36%) were called active. Not shown: some 18% with an inconclusive outcome. This is one part of the list. Values without a mark were called inactive. Rule as the data show it: active = normalized growth mostly below about 0.91 (no sharp cut-off); inconclusive = no clear call, values can overlap the other calls; inactive = mostly above about 0.92.

Assay: chemical genetic growth profiling, strain panel (AID 1159580);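 also: tested at 20 µM; growth read once vehicle control cultures reached saturation at 30 °C; 1 = growth at the plate median or of vehicle wells; lower values mean less growth of the strain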
Settings: growth OD
[1] = S. cerevisiae deletion strains, locus YDL101C, strain DUN1, active compounds read low
[2] = S. cerevisiae deletion strains, locus YHR030C, strain SLT2, active compounds read low
[3] = S. cerevisiae deletion strains, locus YAL013W, strain DEP1, active compounds read low
[4] = S. cerevisiae deletion strains, locus YBR229C, strain ROT2, active compounds read low
[5] = S. cerevisiae deletion strains, locus YDL134C, strain PPH21, active compounds read low
[6] = S. cerevisiae deletion strains, locus YDR150W, strain NUM1, active compounds read low
[7] = S. cerevisiae deletion strains, locus YEL061C, strain CIN8, active compounds read low
[8] = S. cerevisiae deletion strains, locus YGR078C, strain PAC10, active compounds read low
[9] = S. cerevisiae deletion strains, locus YHR087W, strain rtc3, active compounds read low
[10] = S. cerevisiae deletion strains, locus YJR043C, strain POL32, active compounds read low
[11] = S. cerevisiae deletion strains, locus YJR075W, strain HOC1, active compounds read low
[12] = S. cerevisiae deletion strains, locus YLR039C, strain RIC1, active compounds read low
[13] = S. cerevisiae deletion strains, locus YLR058C, strain SHM2 (second series), active compounds read low
[14] = S. cerevisiae deletion strains, locus YLR085C, strain ARP6, active compounds read low
[15] = S. cerevisiae deletion strains, locus YLR262C, strain YPT6, active compounds read low
[16] = S. cerevisiae deletion strains, locus YML094W, strain GIM5, active compounds read low
[17] = S. cerevisiae deletion strains, locus YMR219W, strain ESC1, active compounds read low
[18] = S. cerevisiae deletion strains, locus YMR263W, strain SAP30, active compounds read low
[19] = S. cerevisiae deletion strains, locus YMR307W, strain GAS1, active compounds read low
[20] = S. cerevisiae deletion strains, locus YNL153C, strain GIM3, active compounds read low
[21] = S. cerevisiae deletion strains, locus YNL298W, strain CLA4 (second series), active compounds read low
[22] = S. cerevisiae deletion strains, locus YNL322C, strain KRE1, active compounds read low
[23] = S. cerevisiae deletion strains, locus YNR030W, strain Alg12, active compounds read low
[24] = S. cerevisiae deletion strains, locus YPL055C, strain LGE1, active compounds read low
[25] = S. cerevisiae deletion strains, locus YPL241C, strain CIN2, active compounds read low
[26] = S. cerevisiae deletion strains, locus YPR135W, strain CTF4, active compounds read low

## Cc1ccc(OCc2n[nH]c(=S)n2Cc2ccccc2)c2c1CCC2
S. cerevisiae deletion strains, locus YAR019C, strain CDC15, active compounds read low
  normalized growth: 0.987
S. cerevisiae deletion strains, locus YBL105C, strain PKC1, active compounds read low
  normalized growth: 0.988
S. cerevisiae deletion strains, locus YBR135W, strain CKS1, active compounds read low
  normalized growth: 0.982
S. cerevisiae deletion strains, locus YBR136W, strain MEC1, active compounds read low
  normalized growth: 0.98
S. cerevisiae deletion strains, locus YBR160W, strain CDC28, active compounds read low
  normalized growth: 0.985
S. cerevisiae deletion strains, locus YDL017W, strain CDC7, active compounds read low
  normalized growth: 0.987
S. cerevisiae deletion strains, locus YDL028C, strain MPS1, active compounds read low
  normalized growth: 0.975
[1]
  normalized growth: 0.994
S. cerevisiae deletion strains, locus YDL108W, strain KIN28, active compounds read low
  normalized growth: 0.973
S. cerevisiae deletion strains, locus YDL132W, strain cdc53, active compounds read low
  normalized growth: 0.99
S. cerevisiae deletion strains, locus YDL214C, strain PRR2, active compounds read low
  normalized growth: 0.823
S. cerevisiae deletion strains, locus YDR052C, strain DBF4, active compounds read low
  normalized growth: 0.995
S. cerevisiae deletion strains, locus YDR054C, strain cdc34, active compounds read low
  normalized growth: 0.988
S. cerevisiae deletion strains, locus YDR226W, strain ADK1, active compounds read low
  normalized growth: 0.988
S. cerevisiae deletion strains, locus YDR477W, strain SNF1, active compounds read low
  normalized growth: 0.817
S. cerevisiae deletion strains, locus YER123W, strain YCK3, active compounds read low
  normalized growth: 0.609 (active)
S. cerevisiae deletion strains, locus YER133W, strain GLC7, active compounds read low
  normalized growth: 0.841
S. cerevisiae deletion strains, locus YFL009W, strain cdc4, active compounds read low
  normalized growth: 0.984
S. cerevisiae deletion strains, locus YFL029C, strain CAK1, active compounds read low
  normalized growth: 0.992
S. cerevisiae deletion strains, locus YFR003C, strain YPI1, active compounds read low
  normalized growth: 0.985
S. cerevisiae deletion strains, locus YFR019W, strain FAB1, active compounds read low
  normalized growth: 0.68 (active)
S. cerevisiae deletion strains, locus YFR028C, strain CDC14, active compounds read low
  normalized growth: 0.984
S. cerevisiae deletion strains, locus YGR040W, strain KSS1, active compounds read low
  normalized growth: 0.801
S. cerevisiae deletion strains, locus YGR052W, strain FMP48, active compounds read low
  normalized growth: 0.647
S. cerevisiae deletion strains, locus YGR092W, strain DBF2, active compounds read low
  normalized growth: 0.495
[2]
  normalized growth: 0.283 (active)
S. cerevisiae deletion strains, locus YHR079C, strain IRE1, active compounds read low
  normalized growth: 0.619
S. cerevisiae deletion strains, locus YHR082C, strain KSP1, active compounds read low
  normalized growth: 0.53 (active)
S. cerevisiae deletion strains, locus YHR205W, strain SCH9, active compounds read low
  normalized growth: 0.908
S. cerevisiae deletion strains, locus YIL147C, strain SLN1, active compounds read low
  normalized growth: 0.967
S. cerevisiae deletion strains, locus YJL095W, strain BCK1, active compounds read low
  normalized growth: 0.656
S. cerevisiae deletion strains, locus YJL128C, strain PBS2, active compounds read low
  normalized growth: 0.955
S. cerevisiae deletion strains, locus YJL157C, strain FAR1, active compounds read low
  normalized growth: 0.803
S. cerevisiae deletion strains, locus YJR016C, strain ILV3, active compounds read low
  normalized growth: 0.986
S. cerevisiae deletion strains, locus YJR066W, strain TOR1 (second series), active compounds read low
  normalized growth: 0.797
S. cerevisiae deletion strains, locus YJR066W, strain TOR1, active compounds read low
  normalized growth: 0.73
S. cerevisiae deletion strains, locus YKL048C, strain ELM1, active compounds read low
  normalized growth: 0.782 (active)
S. cerevisiae deletion strains, locus YKL067W, strain YNK1, active compounds read low
  normalized growth: 0.838
S. cerevisiae deletion strains, locus YKL101W, strain HSL1, active compounds read low
  normalized growth: 0.722 (active)
S. cerevisiae deletion strains, locus YKL193C, strain SDS22, active compounds read low
  normalized growth: 0.988
S. cerevisiae deletion strains, locus YKL203C, strain TOR2, active compounds read low
  normalized growth: 0.829
S. cerevisiae deletion strains, locus YLR113W, strain HOG1, active compounds read low
  normalized growth: 0.698 (active)
S. cerevisiae deletion strains, locus YLR133W, strain CKI1, active compounds read low
  normalized growth: 0.793
S. cerevisiae deletion strains, locus YLR403W, strain SFP1, active compounds read low
  normalized growth: 0.84
S. cerevisiae deletion strains, locus YML070W, strain DAK1, active compounds read low
  normalized growth: 0.752
S. cerevisiae deletion strains, locus YMR001C, strain CDC5, active compounds read low
  normalized growth: 0.984
S. cerevisiae deletion strains, locus YMR205C, strain PFK2 (second series), active compounds read low
  normalized growth: 0.847
S. cerevisiae deletion strains, locus YMR277W, strain FCP1, active compounds read low
  normalized growth: 0.986
S. cerevisiae deletion strains, locus YNL006W, strain LST8, active compounds read low
  normalized growth: 0.998
S. cerevisiae deletion strains, locus YNL020C, strain ARK1, active compounds read low
  normalized growth: 0.713
S. cerevisiae deletion strains, locus YNL161W, strain CBK1, active compounds read low
  normalized growth: 0.99
S. cerevisiae deletion strains, locus YNL183C, strain NPR1, active compounds read low
  normalized growth: 0.628
S. cerevisiae deletion strains, locus YNL207W, strain RIO2, active compounds read low
  normalized growth: 0.988
S. cerevisiae deletion strains, locus YNL222W, strain SSU72, active compounds read low
  normalized growth: 0.986
S. cerevisiae deletion strains, locus YNL307C, strain MCK1 (second series), active compounds read low
  normalized growth: 0.621 (active)
S. cerevisiae deletion strains, locus YOL078W, strain AVO1, active compounds read low
  normalized growth: 0.985
S. cerevisiae deletion strains, locus YOL136C, strain PFK27, active compounds read low
  normalized growth: 0.785
S. cerevisiae deletion strains, locus YOR061W, strain CKA2, active compounds read low
  normalized growth: 0.751
S. cerevisiae deletion strains, locus YOR119C, strain RIO1, active compounds read low
  normalized growth: 0.883
S. cerevisiae deletion strains, locus YOR231W, strain MKK1, active compounds read low
  normalized growth: 0.677
S. cerevisiae deletion strains, locus YOR329C, strain SCD5, active compounds read low
  normalized growth: 0.988
S. cerevisiae deletion strains, locus YPL031C, strain PHO85, active compounds read low
  normalized growth: 0.746
S. cerevisiae deletion strains, locus YPL153C, strain RAD53, active compounds read low
  normalized growth: 0.609 (active)
S. cerevisiae deletion strains, locus YPL204W, strain HRR25, active compounds read low
  normalized growth: 0.723
S. cerevisiae deletion strains, locus YPL209C, strain IPL1, active compounds read low
  normalized growth: 0.984
S. cerevisiae deletion strains, locus YPL256C, strain CLN2, active compounds read low
  normalized growth: 0.655 (active)
S. cerevisiae deletion strains, locus YPR025C, strain CCL1, active compounds read low
  normalized growth: 0.989
S. cerevisiae deletion strains, locus YPR106W, strain ISR1, active compounds read low
  normalized growth: 0.992
S. cerevisiae deletion strains, locus YPR111W, strain DBF20, active compounds read low
  normalized growth: 0.99
S. cerevisiae deletion strains, strain NNK1, active compounds read low
  normalized growth: 1
S. cerevisiae deletion strains, strain TSCII, active compounds read low
  normalized growth: 0.991

## C=CCn1c(COc2c(Br)cc(C)c3c2CCC3)n[nH]c1=S
[3]
  normalized growth: 0.968
[4]
  normalized growth: 0.977
S. cerevisiae deletion strains, locus YCL061C, strain MRC1, active compounds read low
  normalized growth: 0.969
[1]
  normalized growth: 0.975
[5]
  normalized growth: 0.965
[6]
  normalized growth: 0.857
[7]
  normalized growth: 0.896 (active)
[8]
  normalized growth: 0.978
[2]
  normalized growth: 0.544 (active)
[9]
  normalized growth: 1.01
[10]
  normalized growth: 0.98
[11]
  normalized growth: 0.992
[12]
  normalized growth: 0.491 (active)
[13]
  normalized growth: 0.991
[14]
  normalized growth: 0.558 (active)
[15]
  normalized growth: 0.571 (active)
[16]
  normalized growth: 0.841 (active)
[17]
  normalized growth: 0.988
[18]
  normalized growth: 0.846 (active)
[19]
  normalized growth: 0.324 (active)
[20]
  normalized growth: 0.975
[21]
  normalized growth: 0.764 (active)
[22]
  normalized growth: 0.991
[23]
  normalized growth: 0.874 (active)
[24]
  normalized growth: 1.08
[25]
  normalized growth: 0.847 (active)
[26]
  normalized growth: 0.612 (active)

## Cc1ccc(OCc2nnc(SCC(=O)c3ccc(F)cc3)n2-c2ccccc2)c2c1CCC2
[3]
  normalized growth: 0.982
[4]
  normalized growth: 0.987
[1]
  normalized growth: 0.961
[5]
  normalized growth: 0.982
[6]
  normalized growth: 0.972
[7]
  normalized growth: 0.982
[8]
  normalized growth: 0.966
S. cerevisiae deletion strains, locus YGR229C, strain SMI1, active compounds read low
  normalized growth: 0.984
[2]
  normalized growth: 0.964
[9]
  normalized growth: 0.957
S. cerevisiae deletion strains, locus YJL187C, strain SWE1, active compounds read low
  normalized growth: 0.983
[10]
  normalized growth: 0.969
[11]
  normalized growth: 0.986
[12]
  normalized growth: 0.968
[13]
  normalized growth: 0.978
[14]
  normalized growth: 0.957
[15]
  normalized growth: 0.961
[16]
  normalized growth: 0.947
[17]
  normalized growth: 0.99
[18]
  normalized growth: 0.982
[19]
  normalized growth: 1.01
S. cerevisiae deletion strains, locus YNL128W, strain TEP1, active compounds read low
  normalized growth: 0.992
[20]
  normalized growth: 0.989
[21]
  normalized growth: 0.972
[22]
  normalized growth: 0.993
[23]
  normalized growth: 0.98
S. cerevisiae deletion strains, locus YOL006C, strain TOP1, active compounds read low
  normalized growth: 0.963
[24]
  normalized growth: 0.956
[25]
  normalized growth: 1.04
[26]
  normalized growth: 0.867
S. cerevisiae strains, strain wild type, active compounds read low
  normalized growth: 0.971
